Screening data deposited in PubChem by National Center for Advancing Translational Sciences (NCATS).
An excerpt weighted towards active compounds, which were near 1.8% of everything screened.
MBNL1 CUG block: qHTS Assay for Inhibitors of MBNL1-poly(CUG) RNA binding | Muscleblind-like protein 1 (Homo sapiens), Q9NR56 | TR-FRET MBNL1-His/biotin-(CUG)12 binding, 665/545 ratio | Potency, µM (top dose mostly 57.5 µM), actives largely listed as inhibitors | 0.036% of 280,000 active; active = well fitted inhibition curve with a large enough effect in the signal ratio, with a control signal flat, not every such curve was filed as active; inconclusive = small, poorly fitted or top-dose-only effect, or effect the other way, or a change in a side signal; inactive = no such curve, though single readings can be large or run the other way; the % refers to the signal ratio
Target sequence (Q9NR56 whole entry, looked up): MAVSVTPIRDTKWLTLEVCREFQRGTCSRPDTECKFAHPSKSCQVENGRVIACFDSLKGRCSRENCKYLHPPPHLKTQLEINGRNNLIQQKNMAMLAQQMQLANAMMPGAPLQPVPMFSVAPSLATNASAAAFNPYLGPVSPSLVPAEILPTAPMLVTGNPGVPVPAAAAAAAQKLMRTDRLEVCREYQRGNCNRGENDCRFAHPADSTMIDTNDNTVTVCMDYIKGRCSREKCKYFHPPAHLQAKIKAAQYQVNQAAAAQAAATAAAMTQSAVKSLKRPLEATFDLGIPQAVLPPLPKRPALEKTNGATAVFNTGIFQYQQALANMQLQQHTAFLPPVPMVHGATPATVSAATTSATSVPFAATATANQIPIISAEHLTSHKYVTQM
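MBNL1-His + Biotin-(CUG)12, cpd titration 92 nM–58 uM; Tb anti-His Ab 0.055 ng/ul, SA-XL665 5 nM (final); 60 min RT; ratiometric 665/545 nm, Ex 340 nm; normalized to buffer and full-complex controls.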
ClpP mod: qHTS Assay for Activators of ClpP; purified B. subtilis ClpP, FRET peptide cleavage, 20 min; Potency, µM (titrated, usually from 57.5 µM); 1.9% of 340,000 active; AID 651965, 2013; active = well fitted falling curve with a large enough effect; inconclusive = small, poorly fitted or top-dose-only effect; inactive = no such curve, though single readings can be large or run the other way; note: the source files actives as falling curves though it sought activators and does not explain the sign; nearly all actives have a fitted effect of over 65% in size
Target sequence (P80244 whole entry, looked up): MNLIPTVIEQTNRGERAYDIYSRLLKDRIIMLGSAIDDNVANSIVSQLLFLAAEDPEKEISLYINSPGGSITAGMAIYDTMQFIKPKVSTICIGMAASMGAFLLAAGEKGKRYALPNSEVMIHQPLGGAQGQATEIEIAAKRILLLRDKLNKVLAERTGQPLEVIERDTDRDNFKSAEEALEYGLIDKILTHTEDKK
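FRET quenching reversal measured ClpP activation: 10 microg/mL B. subtilis ClpP at pH 8 with the FRET-FV decapeptide, read at 430 nm after 320 nm excitation. The 20-min minus 0-min signal was scaled between DMSO/no-enzyme wells and ADEP (5.8 microM final).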
TCR activator: Activators of T cell receptors: qHTS campaign; primary human leukocytes, anti-CD3, IL-2 HTRF, 48 h; Potency, µM (top dose mostly 9.22 µM), hits mostly activators; 330,000 tested, under 10 active
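TCR engagement came from a-CD3 beads alone, with compounds added to primary human leukocytes for 48 hr. Secreted IL-2 bridged europium cryptate- and d2-labelled anti-IL-2 antibodies, giving FRET emission at 665nm after 320nm excitation.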
Glioma ERSR ind: qHTS for Inducers of the Endoplasmic Reticulum Stress Response (ERSR) in Human Glioma: qHTS; U87-MG GRP78 promoter luciferase reporter, 16 h; 0.02% of 420,000 active; Potency, µM, usual class: activators; note: series mostly up to about 76 µM; nearly all actives have a fitted effect of over 35% in size
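Stably transfected U87-MG human glioma cells carrying a GRP78-based luminescent sensor were seeded at 1000 cells/well, pin-dosed with compounds and incubated 16 h. Luciferase reagent was then added, and end-point luminescence was read after 10 min at room temperature.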
A-T KAP1 phos: qHTS Assay for Identifying a Potential Treatment of Ataxia-Telangiectasia; AID 485349, 2010; 0.19% of 320,000 active; F2112 A-T fibroblasts, KAP-1 phosphorylation AlphaLISA; neocarzinostatin DNA damage 30 min before lysis; Potency, µM (top dose mostly 57.5 µM), actives largely listed as activators; note: nearly all actives have a fitted effect of over 45% in size
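ATM-like activity read as KAP-1 phosphorylation via AlphaLISA donor/acceptor antibody pairs after lysis and 6 hr at 25C. Cells were ATM-null patient fibroblasts (F2112, hTERT), dosed 60 min, then exposed to the DSB inducer NCS for 30 min.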
Mito fusion act: qHTS Assay for Small Molecule Inhibitors of Mitochondrial Division or Activators of Mitochondrial Fusion | S. cerevisiae fusion-defective mutant growth rescue, CellTiterGlo 48 h | Potency, µM (highest dose often 46.1 µM), most hits filed as activators | 0.23% of 320,000 active; note: nearly all actives have a fitted effect of over 45% in size
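Growth-rescue viability read-out: after 48 h at the non-permissive 37C in glycerol/ethanol YPEG, yeast mitochondrial fusion mutants are measured by CellTiterGlo luminescence; compounds (23 nl pinned per well) restoring growth score as division inhibitors or fusion activators.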
ClpP inh valid: qHTS Assay for Activators of ClpP: Hit Validation of Inhibitors; purified B. subtilis ClpP, FRET-FV substrate cleavage, 20 min; AID 743245, 2014; shares compounds with ClpP mod; Potency, µM (highest dose often 57.5 µM), actives largely listed as inhibitors; 40% of 470 active; note: nearly all actives have a fitted effect of over 70% in size
A number is an active result; n = inactive; u = inconclusive; x = not tested or not shown; ! = a repeat was not active; [ ] = another dose, or the depositor's remark. Unless noted, calls come from the whole dose curve; as a rule, active = well fitted curve in the direction sought with a large enough effect; inconclusive = small, poorly fitted or top-dose-only effect, or another doubt; inactive = no such curve, though single readings can be large; an effect the other way counts as inactive or inconclusive.

SMILES	MBNL1 CUG block	ClpP mod	TCR activator	Glioma ERSR ind	A-T KAP1 phos	Mito fusion act	ClpP inh valid
COc1ccc(S(=O)(=O)N(C)c2ccc(C(=O)N3CCOCC3)cc2)cc1	n	2.2µM	n	n	n	n	n
Cc1ccc(NC(=O)COC(=O)c2ccco2)cc1	n	n	n	n	n[11.5 µM]	n	x
COc1ccc2oc(-c3ccco3)cc(=O)c2c1	u	n	n	n	n	n	x
O=c1c2ccccc2nc2n1CCCCN2	n	4µM	n	n	n	n	24µM
COc1ccc2oc(=O)c(C(=O)Oc3ccc(NC(C)=O)cc3)cc2c1	u	n	n	n	n	n	n
CN(Cc1ccccc1)C(=O)[C@H](Cc1ccc2ccccc2c1)NC(=O)[C@@H]1C[C@@H](O)CN1C(=O)c1cn(C)c2ccccc12	x	x	x	n	x	x	x
Cc1cnc(-n2ncc(C(=O)NCc3ccncc3)c2C2CC2)nc1-c1cccs1	x	x	x	n	x	x	x
CC(=O)Nc1cccc(NC(=O)Nc2ccc(C)c(Cl)c2)c1	n	1.8µM	n	n	n	n	n
c1ccc(-c2ccc(-c3cn4c(n3)CCC4)cc2)cc1	n	2.8µM	n	n	x	n	22µM
COc1cccc(N2CCN(c3ncnc4c3c(-c3ccccc3)cn4-c3cccc(C(F)(F)F)c3)CC2)c1	x	3.98µM	x	n	x	x	21.7µM
CCCCN(CCCC)c1ccc(C=Nc2ccc(/C=C/c3ccnc4ccccc34)cc2)cc1C	x	n	x	n	x	x	x
CCn1c(-c2cccnc2)nc2cc(NC(=O)COC)cc(C(=O)N3CC[C@@H]4CCCC[C@H]4C3)c21	x	x	x	n	x	x	x
CCCCCCCCCCCCCCCC(=O)O[C@@H]1CC(C)=C(\C=C/C(C)=C\C=C/C(C)=C\C=C\C=C(C)\C=C\C=C(C)\C=C\C2=C(C)C[C@@H](OC(=O)CCCCCCCCCCCCCCC)CC2(C)C)C(C)(C)C1	x	x	x	n	x	x	x
O=S1(=O)CCO[C@H]2CCCC[C@@H]2N1Cc1ccccc1	x	n	x	n	x	x	x
COc1ccc(CCNc2cc(C)nc3c(-c4ccc(Cl)cc4)cnn23)cc1OC	n	8.91µM	n	n	n	n	24.3µM
COc1ccccc1NC(=O)CN1CCCCC1	n	3.98µM	n	n	n	n	n
O=C(Nc1cccc(Br)c1)c1cc(S(=O)(=O)N2CCCCC2)c[nH]1	x	n	x	n	x	x	n
C#Cc1cccc(C(=O)NCc2nc(-c3ccccc3NC(=O)C3CCCO3)oc2C)c1 (stereo unspecified)	x	x	x	n	x	x	x
CCOc1ccc(-n2nc3ccc(NC(=O)c4ccc5c(c4)OCCO5)cc3n2)cc1	n	8.9µM	n	n	n	n	u
Cc1cnc(-n2ncc(C(=O)NC(C)(C)CO)c2-c2cccs2)nc1-c1ccc(F)cc1	x	x	x	n	x	x	x
Cc1c(C)c2ccc(OCC(=O)Nc3ccc(N4CCC(C)CC4)cc3)cc2oc1=O	n	n	n	n	n	n	n
O=C(O)C1=CC(=C(c2ccc(O)c(C(=O)O)c2)c2ccc(O)c(C(=O)O)c2)C=CC1=O	x	n	x	n	n	13µM	u
CC1CCN(S(=O)(=O)c2ccc(NC(=O)c3cccs3)cc2)CC1	n	n	n	n	n	n	n
COc1ccc(-c2cc(C(=O)N(C)CC(=O)Nc3cccc(F)c3)c3ccccc3n2)cc1	x	6.3µM	n	n	n	u	24µM
CCCNC(=O)c1ccc(-c2nc3ccccc3s2)s1	u	2.82µM	n	n	x	n	24.3µM
SMILES	MBNL1 CUG block	ClpP mod	TCR activator	Glioma ERSR ind	A-T KAP1 phos	Mito fusion act	ClpP inh valid
COCCN(C)C(=O)c1cnn(-c2ncc3c(n2)-c2ccccc2CCC3)c1C1CC1	x	x	x	n	x	x	x
CC(=O)Nc1ccc(S(=O)(=O)Nc2nc3ccccc3nc2Nc2cccc(O)c2)cc1	n	x	n	n	n	n	x
COC(=O)c1ccc(CNCC(O)COc2ccc(-c3ccccc3)cc2)cc1 (stereo unspecified)	n	x	n	n	n	n	x
O=C(O)/C=C\c1ccc(O)c(O)c1	x	x	x	n	x	x	x
CCCn1nc(NC(=O)C2CCCO2)c2cc3cc(C)ccc3nc21 (stereo unspecified)	u	n	n	n	n	n	x
C=CCn1c(=O)n(C2OC(CO)C(O)C2O)c2nc(N)[nH]c(=O)c21 (stereo unspecified)	x	x	x	n	x	x	x
COC(=O)c1ccc(-c2nc3ccccc3o2)cc1	n	x	x	x	n	n	x
CN(Cc1ccco1)C(=O)c1c[nH]c2ccc(S(=O)(=O)Nc3ccc4c(c3)OCCO4)cc2c1=O	n	3.5µM	n	n	n	n	n
COc1c(Br)cc2c(C)c(C(=O)O)oc2c1Br	u	n	n	n	n	n	x
COc1ccc2cc(C(=O)NCc3ccco3)c(=O)oc2c1	u	10µM	n	n	n	n	21.7µM
COc1ccc2cc([S+]([O-])Cc3ncc(C)c(OC)c3C)nc2c1	x	x	x	n	x	n	x
CCN(C(=O)Cn1c(=O)n(Cc2ccccc2)c(=O)c2c1c1cc(OC)ccc1n2C)c1ccccc1	x	u	x	n	x	x	x
CCOc1ccc(Nc2oc(-c3ccc(Cl)cc3)nc2C#N)cc1	n	u	n	n	n	n	x
COc1cccc(CNC(=O)c2c(OC)cc(=O)n3c2CCN(C(=O)C2=C(C)OCCO2)CC3)c1	x	x	x	n	x	x	x
CNC(=O)c1ccsc1NC(=O)c1sc2ccccc2c1Cl	n	n	n	n	n	u	u
Cc1ccc(NC(=O)c2ccc(NC(=O)c3ccccc3)cc2)cc1C	n	n	n	n	n	n	24.3µM
Cc1cnc(C)c(-c2ccc3c(c2)CC(CNC(=O)Cc2c(C)[nH]c4ccccc24)O3)n1 (stereo unspecified)	x	x	x	n	x	x	x
COC(=O)C1=C(C)NC(C)=C(C(=O)NCCCN2CCC(c3ccccc3)(c3ccccc3)CC2)C1c1ccc([N+](=O)[O-])cc1 (stereo unspecified)	x	x	x	n	x	x	x
c1ccc2c(N3CCOCC3)nc(N3CCOCC3)nc2c1	n	3.2µM	n	n	x	n	24µM
Cc1cc(-c2ccccc2)c2nncn2n1	u	7.9µM	n	n	n	n	22µM
CCc1ccc(-n2nc3ccc(NC(=O)c4ccc5c(c4)OCO5)cc3n2)cc1	n	3.2µM	n	n	x	n	n
